Data from the supplement of paper PMC4466140.

Assays:
Experiment in all cases: SPOT peptide array binding signal intensity (averaged, normalized) (arbitrary units (background-subtracted, floor 0; scale differs between SH3 domains)); higher = stronger binding of the SH3 domain to the peptide
CaNbp2 = target: CaNbp2
In short: (§1)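 Peptides were synthetic 15-mers on cellulose membranes, with every cysteine replaced by serine. They were incubated overnight at 4°C with GST-SH3 domains from four yeast species at 10 μg/ml in TBS-based blocking buffer. Binding signal, the replicate-averaged normalized and background-subtracted spot intensity, is in arbitrary units that differ between domains.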

CaRvs167 = target: CaRvs167
In short: as §1

CaRvs167-3 = target: CaRvs167-3
In short: as §1

CaSho1 = target: CaSho1
In short: as §1

CaSla1-D1-D2 = target: CaSla1-D1-D2
In short: as §1

CaSla1-D3 = target: CaSla1-D3
In short: as §1

ScAbp1 = target: ScAbp1
In short: as §1

ScBbc1 = target: ScBbc1
In short: as §1

ScBem1-D1 = target: ScBem1-D1
In short: as §1

ScBzz1-D1 = target: ScBzz1-D1
In short: as §1

ScBzz1-D2 = target: ScBzz1-D2
In short: as §1

ScCyk3 = target: ScCyk3
In short: as §1

ScFus1 = target: ScFus1
In short: as §1

ScHof1 = target: ScHof1
In short: as §1

ScHse1 = target: ScHse1
In short: as §1

ScLsb1 = target: ScLsb1
In short: as §1

ScLsb2 = target: ScLsb2
In short: as §1

ScLsb3 = target: ScLsb3
In short: as §1

ScLsb4 = target: ScLsb4
In short: as §1

ScMyo3 = target: ScMyo3
In short: as §1

ScMyo5 = target: ScMyo5
In short: as §1

ScNbp2 = target: ScNbp2
In short: as §1

ScPex13 = target: ScPex13
In short: as §1

ScRvs167 = target: ScRvs167
In short: as §1

ScSho1 = target: ScSho1
In short: as §1

ScSla1-D1-D2 = target: ScSla1-D1-D2
In short: as §1

ScSla1-D3 = target: ScSla1-D3
In short: as §1

SpAbp1-D1 = target: SpAbp1-D1
In short: as §1

SpBbc1 = target: SpBbc1
In short: as §1

SpBzz1-D1 = target: SpBzz1-D1
In short: as §1

SpBzz1-D2 = target: SpBzz1-D2
In short: as §1

SpCyk3 = target: SpCyk3
In short: as §1

SpHof1 = target: SpHof1
In short: as §1

SpHof1-2 = target: SpHof1-2
In short: as §1

SpHof1-3 = target: SpHof1-3
In short: as §1

SpHse1 = target: SpHse1
In short: as §1

SpLsb1 = target: SpLsb1
In short: as §1

SpLsb4 = target: SpLsb4
In short: as §1

SpMyo1 = target: SpMyo1
In short: as §1

SpNbp2 = target: SpNbp2
In short: as §1

SpPex13 = target: SpPex13
In short: as §1

SpRvs167 = target: SpRvs167
In short: as §1

SpSla1-D1-D2 = target: SpSla1-D1-D2
In short: as §1

SpSla1-D3 = target: SpSla1-D3
In short: as §1

AgAbp1 = target: AgAbp1
In short: as §1

AgBbc1 = target: AgBbc1
In short: as §1

AgBem1-D1 = target: AgBem1-D1
In short: as §1

AgBzz1-D1 = target: AgBzz1-D1
In short: as §1

AgBzz1-D2 = target: AgBzz1-D2
In short: as §1

AgCyk3 = target: AgCyk3
In short: as §1

AgFus1 = target: AgFus1
In short: as §1

AgHof1 = target: AgHof1
In short: as §1

AgHse1 = target: AgHse1
In short: as §1

AgLsb1 = target: AgLsb1
In short: as §1

AgLsb4 = target: AgLsb4
In short: as §1

AgMyo5 = target: AgMyo5
In short: as §1

AgNbp2 = target: AgNbp2
In short: as §1

AgRvs167 = target: AgRvs167
In short: as §1

AgSho1 = target: AgSho1
In short: as §1

AgSla1-D1-D2 = target: AgSla1-D1-D2
In short: as §1

AgSla1-D3 = target: AgSla1-D3
In short: as §1

CaAbp1-D1 = target: CaAbp1-D1
In short: as §1

CaAbp1-D2 = target: CaAbp1-D2
In short: as §1

CaBbc1 = target: CaBbc1
In short: as §1

CaBem1-D1 = target: CaBem1-D1
In short: as §1

CaBzz1-D1 = target: CaBzz1-D1
In short: as §1

CaBzz1-D2 = target: CaBzz1-D2
In short: as §1

CaCyk3 = target: CaCyk3
In short: as §1

CaFus1 = target: CaFus1
In short: as §1

CaHof1 = target: CaHof1
In short: as §1

CaHse1 = target: CaHse1
In short: as §1

CaLsb1 = target: CaLsb1
In short: as §1

CaLsb4 = target: CaLsb4
In short: as §1

CaMyo5 = target: CaMyo5
In short: as §1

B1: unnamed (peptide)
chain: TPRLSLPRLPNKHHW
SPOT peptide array binding signal intensity (CaNbp2): 116
SPOT peptide array binding signal intensity (CaRvs167): 2.83
SPOT peptide array binding signal intensity (CaRvs167-3): 4.75
SPOT peptide array binding signal intensity (CaSho1): 89
SPOT peptide array binding signal intensity (CaSla1-D1-D2): 256
SPOT peptide array binding signal intensity (CaSla1-D3): 1.5
SPOT peptide array binding signal intensity (ScAbp1): 0.5
SPOT peptide array binding signal intensity (ScBbc1): ≤ 0
SPOT peptide array binding signal intensity (ScBem1-D1): 2
SPOT peptide array binding signal intensity (ScBzz1-D1): ≤ 0
SPOT peptide array binding signal intensity (ScBzz1-D2): 16.5
SPOT peptide array binding signal intensity (ScCyk3): 6
SPOT peptide array binding signal intensity (ScFus1): 0.5
SPOT peptide array binding signal intensity (ScHof1): 238
SPOT peptide array binding signal intensity (ScHse1): 216
SPOT peptide array binding signal intensity (ScLsb1): 8
SPOT peptide array binding signal intensity (ScLsb2): ≤ 0
SPOT peptide array binding signal intensity (ScLsb3): 1330
SPOT peptide array binding signal intensity (ScLsb4): 5
SPOT peptide array binding signal intensity (ScMyo3): ≤ 0
SPOT peptide array binding signal intensity (ScMyo5): ≤ 0
SPOT peptide array binding signal intensity (ScNbp2): 62
SPOT peptide array binding signal intensity (ScPex13): 224
SPOT peptide array binding signal intensity (ScRvs167): 3.33
SPOT peptide array binding signal intensity (ScSho1): 764
SPOT peptide array binding signal intensity (ScSla1-D1-D2): 13.5
SPOT peptide array binding signal intensity (ScSla1-D3): 1.75
SPOT peptide array binding signal intensity (SpAbp1-D1): 386
SPOT peptide array binding signal intensity (SpBbc1): ≤ 0
SPOT peptide array binding signal intensity (SpBzz1-D1): 403
SPOT peptide array binding signal intensity (SpBzz1-D2): 0.75
SPOT peptide array binding signal intensity (SpCyk3): 2
SPOT peptide array binding signal intensity (SpHof1): 35
SPOT peptide array binding signal intensity (SpHof1-2): 293
SPOT peptide array binding signal intensity (SpHof1-3): 136
SPOT peptide array binding signal intensity (SpHse1): 416
SPOT peptide array binding signal intensity (SpLsb1): ≤ 0
SPOT peptide array binding signal intensity (SpLsb4): 357
SPOT peptide array binding signal intensity (SpMyo1): 5.5
SPOT peptide array binding signal intensity (SpNbp2): 61
SPOT peptide array binding signal intensity (SpPex13): 5
SPOT peptide array binding signal intensity (SpRvs167): 302
SPOT peptide array binding signal intensity (SpSla1-D1-D2): 7
SPOT peptide array binding signal intensity (SpSla1-D3): ≤ 0

B2: unnamed (peptide)
chain: RVTRKRPREPKSTND
SPOT peptide array binding signal intensity (AgAbp1): 86
SPOT peptide array binding signal intensity (AgBbc1): 146
SPOT peptide array binding signal intensity (AgBem1-D1): 322
SPOT peptide array binding signal intensity (AgBzz1-D1): 18
SPOT peptide array binding signal intensity (AgBzz1-D2): 31
SPOT peptide array binding signal intensity (AgCyk3): 3
SPOT peptide array binding signal intensity (AgFus1): 300
SPOT peptide array binding signal intensity (AgHof1): 64.5
SPOT peptide array binding signal intensity (AgHse1): 606
SPOT peptide array binding signal intensity (AgLsb1): 3
SPOT peptide array binding signal intensity (AgLsb4): 72
SPOT peptide array binding signal intensity (AgMyo5): 2.5
SPOT peptide array binding signal intensity (AgNbp2): 123
SPOT peptide array binding signal intensity (AgRvs167): 0.667
SPOT peptide array binding signal intensity (AgSho1): 31
SPOT peptide array binding signal intensity (AgSla1-D1-D2): 178
SPOT peptide array binding signal intensity (AgSla1-D3): 7.25
SPOT peptide array binding signal intensity (CaAbp1-D1): 887
SPOT peptide array binding signal intensity (CaAbp1-D2): 550
SPOT peptide array binding signal intensity (CaBbc1): 346
SPOT peptide array binding signal intensity (CaBem1-D1): 40.5
SPOT peptide array binding signal intensity (CaBzz1-D1): 134
SPOT peptide array binding signal intensity (CaBzz1-D2): 174
SPOT peptide array binding signal intensity (CaCyk3): 169
SPOT peptide array binding signal intensity (CaFus1): 734
SPOT peptide array binding signal intensity (CaHof1): 1
SPOT peptide array binding signal intensity (CaHse1): 35.2
SPOT peptide array binding signal intensity (CaLsb1): 1.5
SPOT peptide array binding signal intensity (CaLsb4): 193
SPOT peptide array binding signal intensity (CaMyo5): 2
SPOT peptide array binding signal intensity (CaNbp2): 266
SPOT peptide array binding signal intensity (CaRvs167): 4
SPOT peptide array binding signal intensity (CaRvs167-3): 79.2
SPOT peptide array binding signal intensity (CaSho1): 327
SPOT peptide array binding signal intensity (CaSla1-D1-D2): 146
SPOT peptide array binding signal intensity (CaSla1-D3): ≤ 0
SPOT peptide array binding signal intensity (ScAbp1): 50
SPOT peptide array binding signal intensity (ScBbc1): 88
SPOT peptide array binding signal intensity (ScBem1-D1): 76
SPOT peptide array binding signal intensity (ScBzz1-D1): 12
SPOT peptide array binding signal intensity (ScBzz1-D2): 10
SPOT peptide array binding signal intensity (ScCyk3): 204
SPOT peptide array binding signal intensity (ScFus1): 312
SPOT peptide array binding signal intensity (ScHof1): 2.5
SPOT peptide array binding signal intensity (ScHse1): 1040
SPOT peptide array binding signal intensity (ScLsb1): 5.25
SPOT peptide array binding signal intensity (ScLsb2): 11
SPOT peptide array binding signal intensity (ScLsb3): 244
SPOT peptide array binding signal intensity (ScLsb4): 17
SPOT peptide array binding signal intensity (ScMyo3): 7
SPOT peptide array binding signal intensity (ScMyo5): 4.75
SPOT peptide array binding signal intensity (ScNbp2): 378
SPOT peptide array binding signal intensity (ScPex13): 1.25
SPOT peptide array binding signal intensity (ScRvs167): 20.3
SPOT peptide array binding signal intensity (ScSho1): 862
SPOT peptide array binding signal intensity (ScSla1-D1-D2): 779
SPOT peptide array binding signal intensity (ScSla1-D3): 15.2
SPOT peptide array binding signal intensity (SpAbp1-D1): 345
SPOT peptide array binding signal intensity (SpBbc1): 2.5
SPOT peptide array binding signal intensity (SpBzz1-D1): 184
